# Records with an inconclusive call do not appear. Activity calls are given as the source filed them. The calls were made as follows, unless noted: active = hit-call score of the fitted dose curve at least 0.9, where 1 is the maximum; inactive = score below 0.9.
# Experiments:
# [1] = target: Nuclear respiratory factor 1 (Homo sapiens) (UniProt Q16656); assay: ATG_NRF1_CIS: Attagene CIS-FACTORIAL HepG2 Assay for human Nuclear Respiratory Factor 1 (NRF1) Orphan Gene (AID 2282987); conditions: HepG2 NRF1 cis-element reporter, Attagene multiplex; actives raise or lower the signal
# Summary of the method: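 Human hepatoma HepG2 cells carrying transfected promoter-regulated reporter units were incubated with test chemicals for 24 h. Reporter transcripts were measured by RT-PCR plus capillary electrophoresis, and endpoints derived by bidirectional fitting with DMSO as baseline.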
# [2] = ATG_NFI_CIS: Attagene CIS-FACTORIAL HepG2 Assay for human Nuclear Factor I (NFI) (AID 2282989); conditions: HepG2 cis-regulatory reporter, NFI response element transcription; actives raise or lower the signal
# Summary of the method: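 Endogenous TF activity in HepG2 cells transiently transfected with cis-element-driven multiplexed reporter units, read 24 h after dosing. Reporter mRNA quantified by RT-PCR, 6-FAM labelling, HpaI digestion and capillary electrophoresis; bidirectional fit versus DMSO.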
# [3] = target: Myc proto-oncogene protein (Homo sapiens) (UniProt P01106); assay: ATG_Myc_CIS: Attagene CIS-FACTORIAL HepG2 Assay for human Myelocytomatosis (Myc) Proto-Oncogene Transcription Factor (AID 2282990); conditions: HepG2, Attagene cis-reporter transcription factor activity; actives raise or lower the signal
# Summary of the method: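 Multiplexed cis-reporter transcription in HepG2 cells after 24 h chemical treatment. Reporter mRNA measured by RT-PCR and capillary electrophoresis fluorescence; activity fitted bidirectionally against DMSO control.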
# [4] = ATG_NF_kB_CIS: Attagene CIS-FACTORIAL HepG2 Assay for human Nuclear Factor Kappa B (NF-kB) (AID 2282991); conditions: HepG2 Attagene cis-factorial NF-kB reporter mRNA; actives raise or lower the signal
# Summary of the method: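 Multiplexed cis-reporter assay in transiently transfected HepG2. 24 h treatment; RNA isolated, RT-PCR, labelled fragments resolved by CE. DMSO baseline.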
# [5] = ATG_NRF2_ARE_CIS: Attagene CIS-FACTORIAL HepG2 Assay for human Nuclear Factor Erythroid 2 Related Factor 2 (NFR2) response to Antioxidant Response Elements (ARE) (AID 2282992); conditions: HepG2 Attagene ARE/NRF2 reporter, transcription factor activity; actives raise or lower the signal
# Summary of the method: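 Transient MRTU transfection of HepG2; 24 h compound exposure; TriZol RNA, RT with oligo(dT), PCR, 6-FAM primer extension, HpaI cut, CE. Bidirectional fit vs DMSO.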
# [6] = ATG_Oct_MLP_CIS: Attagene CIS-FACTORIAL HepG2 Assay for human Octamer-Binding Transcription Factor (Oct) (AID 2282993); conditions: HepG2 Attagene cis-factorial Oct reporter, mRNA; actives raise or lower the signal
# Summary of the method: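 HepG2 cells transiently transfected with cis-element-driven reporter transcription units (endogenous TF activity); 24 h compound exposure. Reporter mRNA quantified by RT-PCR, 6-FAM labelling, HpaI digestion and capillary electrophoresis; bidirectional fit versus DMSO baseline.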
# [7] = target: Cellular tumor antigen p53 (Homo sapiens) (UniProt P04637); assay: ATG_p53_CIS: Attagene CIS-FACTORIAL HepG2 Assay for human p53 Transcription Factor (AID 2282994); conditions: HepG2 p53 cis-element reporter, Attagene mRNA; actives raise or lower the signal
# Summary of the method: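 HepG2, transient MRTU transfection (cis promoter elements, endogenous TFs); 24 h dosing; RNA isolation, RT-PCR, 6-FAM primer extension, HpaI digest, CE fluorescence; bidirectional fit vs DMSO.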
# [8] = BSK_3C_TissueFactor: BioMAP Diversity Plus: 3C Assay for Tissue Factor Biomarker Activity (AID 2282997); conditions: BioMAP 3C HUVEC, tissue factor biomarker readout; actives raise or lower the signal
# Summary of the method: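 ELISA read-out of Tissue Factor levels on human umbilical vein endothelium collected 24 h after chemical dosing. Gain or loss of signal was fitted relative to DMSO.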
# [9] = BSK_3C_uPAR: BioMAP Diversity Plus: 3C Assay for Urokinase-type plasminogen activator receptor (uPAR) Biomarker Activity (AID 2282998); conditions: BioMAP 3C HUVEC, uPAR biomarker ELISA; actives raise or lower the signal
# Summary of the method: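 Primary human umbilical vein endothelial cells, 3C system; surface uPAR measured by ELISA 24 h after dosing. Cytotoxicity via SRB total protein in parallel cultures; bidirectional fit against DMSO.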
# [10] = BSK_3C_VCAM1: BioMAP Diversity Plus: 3C Assay for Vascular cell adhesion molecule 1 (VCAM1) Biomarker Activity (AID 2282999); conditions: BioMAP 3C HUVEC, VCAM1 ELISA, cytokine-stimulated; actives raise or lower the signal
# Summary of the method: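 Human umbilical vein endothelial cells were dosed with compound for 24 h, after which cell-surface VCAM-1 was quantified by ELISA. Bidirectional curve fitting used DMSO as negative control and activity baseline.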
# [11] = target: human Peroxisome Proliferator-activated Receptor alpha (PPARa), PPARA (gene 5465) (UniProt Q07869); assay: ATG_PPARa_TRANS: Attagene TRANS-FACTORIAL HepG2 Assay for human Peroxisome Proliferator-activated Receptor alpha (PPARa) (AID 2283001; active = hit-call score of the fitted dose curve at least 0.9, where 1 is the maximum)
# Summary of the method: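 HepG2 cells transiently transfected with multiplexed GAL4-UAS reporter units and chimeric NR-Gal4 constructs were dosed for 24 h. Reporter mRNA was measured by RT-PCR with fluorescent labelling and capillary electrophoresis; gain of signal fitted against DMSO.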
# [12] = target: human Peroxisome Proliferator-activated Receptor delta (PPARd), PPARD (gene 5467) (UniProt Q03181); assay: ATG_PPARd_TRANS: Attagene TRANS-FACTORIAL HepG2 Assay for human Peroxisome Proliferator-activated Receptor delta (PPARd) (AID 2283002; active = hit-call score of the fitted dose curve at least 0.9, where 1 is the maximum)
# Summary of the method: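 Multiplexed trans-activation format: HepG2 liver cells expressing exogenous NR-Gal4 chimeras and GAL4-UAS reporters were exposed for 24 h. Reporter mRNA was detected by RT-PCR with capillary electrophoresis fluorescence; activity fitted as gain of signal relative to DMSO.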
# [13] = read-out: Intercellular Adhesion Molecule 1 (ICAM1), ICAM1 (gene 3383); assay: BSK_3C_ICAM1: BioMAP Diversity Plus: 3C Assay for Intercellular Adhesion Molecule 1 (ICAM1) Biomarker Activity (AID 2283003); conditions: primary human endothelial cells (HUVEC); actives raise or lower the signal
# Summary of the method: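 Human vascular endothelial primary cells, 3C conditions, 24 h treatment. ICAM-1 by ELISA.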
# [14] = BSK_3C_Proliferation: Cell Proliferation Assessment in the BioMAP Diversity Plus: 3C Assay (AID 2283006); conditions: primary human endothelial cells (HUVEC);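 as to AC50: potency may reflect either rise or fall in cell number versus DMSO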
# Summary of the method: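 Proliferation of human vascular endothelial primary cells after 48 h dosing, quantified as SRB-stained protein at 560 nm relative to DMSO.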
# [15] = target: Peroxisome proliferator-activated receptor gamma (Homo sapiens) (UniProt P37231); assay: ATG_PPARg_TRANS: Attagene TRANS-FACTORIAL HepG2 Assay for human Peroxisome Proliferator-activated Receptor-gamma (PPARg) (AID 2283007; active = hit-call score of the fitted dose curve at least 0.9, where 1 is the maximum)
# Summary of the method: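 Human hepatoma HepG2, transient MRTU transfection, 24 h treatment. mRNA reporter signal by RT-PCR plus capillary electrophoresis, fluorescence detection; fitted for increase over DMSO negative control.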
# [16] = target: Nuclear receptor subfamily 1 group I member 2 (Homo sapiens) (UniProt O75469); assay: ATG_PXR_TRANS: Attagene TRANS-FACTORIAL HepG2 Assay for human Pregnane X Receptor (PXR) (AID 2283008; active = hit-call score of the fitted dose curve at least 0.9, where 1 is the maximum)
# Summary of the method: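 Read-out is fluorescence of labelled reporter cDNA fragments separated by capillary electrophoresis after RT-PCR and HpaI digestion. Source: HepG2 cells carrying PXR-GAL4/UAS reporter constructs, treated 24 h; activity fitted upward relative to DMSO.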
# [17] = target: Retinoic acid receptor alpha (Homo sapiens) (UniProt P10276); assay: ATG_RARa_TRANS: Attagene TRANS-FACTORIAL HepG2 Assay for human Retinoic Acid Receptor alpha (RARa) (AID 2283005; active = hit-call score of the fitted dose curve at least 0.9, where 1 is the maximum)
# Summary of the method: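 HepG2 cells transiently transfected with multiple reporter units expressing chimeric RARα-GAL4 fusion, with GAL4-UAS-driven reporters. After 24 h compound exposure, reporter mRNA induction quantified by RT-PCR and capillary electrophoresis with fluorescent labeling; gain-of-signal fitted relative to DMSO control.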
# [18] = target: human Retinoic Acid Receptor gamma (RARg), RARG (gene 5916) (UniProt P13631); assay: ATG_RARg_TRANS: Attagene TRANS-FACTORIAL HepG2 Assay for human Retinoic Acid Receptor gamma (RARg) (AID 2283009; active = hit-call score of the fitted dose curve at least 0.9, where 1 is the maximum)
# Summary of the method: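 HepG2, RARg-GAL4 TRANS system, 24 h exposure; reporter mRNA by RT-PCR + CE fluorescence; increase over DMSO.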
# [19] = target: human Retinoic Acid Receptor beta (RARb), RARB (gene 5915) (UniProt P10826); assay: ATG_RARb_TRANS: Attagene TRANS-FACTORIAL HepG2 Assay for human Retinoic Acid Receptor beta (AID 2283004; active = hit-call score of the fitted dose curve at least 0.9, where 1 is the maximum)
# Summary of the method: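 Transient transfection of HepG2 with multiple reporter units → chemical dosing, 24 h → total RNA isolation → RT with oligo(dT) → reporter-specific PCR, 6-FAM primer extension, HpaI digest → capillary electrophoresis. Positive direction vs DMSO control.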
# Chain of human Peroxisome Proliferator-activated Receptor delta (PPARd), PPARD (gene 5467) (Q03181 whole entry, looked up, the tested form may be a part): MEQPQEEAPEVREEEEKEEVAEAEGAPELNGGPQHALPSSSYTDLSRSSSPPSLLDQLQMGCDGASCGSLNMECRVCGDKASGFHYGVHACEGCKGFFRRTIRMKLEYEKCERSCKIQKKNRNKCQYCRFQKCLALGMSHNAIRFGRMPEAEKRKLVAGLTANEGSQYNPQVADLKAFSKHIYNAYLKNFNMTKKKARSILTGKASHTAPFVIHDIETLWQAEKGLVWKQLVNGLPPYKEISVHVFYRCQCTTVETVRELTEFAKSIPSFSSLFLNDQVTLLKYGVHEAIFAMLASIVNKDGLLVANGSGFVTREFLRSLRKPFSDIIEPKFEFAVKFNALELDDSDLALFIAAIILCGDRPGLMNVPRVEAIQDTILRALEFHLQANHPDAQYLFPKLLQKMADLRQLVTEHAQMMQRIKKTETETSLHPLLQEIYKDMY
# Chain of human Retinoic Acid Receptor gamma (RARg), RARG (gene 5916) (P13631 whole entry, looked up, the tested form may be a part): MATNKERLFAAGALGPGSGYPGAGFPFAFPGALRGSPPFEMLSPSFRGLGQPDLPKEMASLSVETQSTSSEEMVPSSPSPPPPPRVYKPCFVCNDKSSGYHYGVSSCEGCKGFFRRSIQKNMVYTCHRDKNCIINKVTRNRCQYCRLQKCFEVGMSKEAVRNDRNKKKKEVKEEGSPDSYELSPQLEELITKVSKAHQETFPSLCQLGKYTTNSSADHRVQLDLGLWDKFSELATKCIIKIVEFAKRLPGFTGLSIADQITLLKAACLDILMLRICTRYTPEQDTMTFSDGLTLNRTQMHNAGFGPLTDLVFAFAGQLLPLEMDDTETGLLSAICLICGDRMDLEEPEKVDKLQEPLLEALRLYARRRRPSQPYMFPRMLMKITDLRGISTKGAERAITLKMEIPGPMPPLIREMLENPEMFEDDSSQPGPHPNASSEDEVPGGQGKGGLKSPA
# Chain of Myc proto-oncogene protein (Homo sapiens) (P01106 whole entry, looked up): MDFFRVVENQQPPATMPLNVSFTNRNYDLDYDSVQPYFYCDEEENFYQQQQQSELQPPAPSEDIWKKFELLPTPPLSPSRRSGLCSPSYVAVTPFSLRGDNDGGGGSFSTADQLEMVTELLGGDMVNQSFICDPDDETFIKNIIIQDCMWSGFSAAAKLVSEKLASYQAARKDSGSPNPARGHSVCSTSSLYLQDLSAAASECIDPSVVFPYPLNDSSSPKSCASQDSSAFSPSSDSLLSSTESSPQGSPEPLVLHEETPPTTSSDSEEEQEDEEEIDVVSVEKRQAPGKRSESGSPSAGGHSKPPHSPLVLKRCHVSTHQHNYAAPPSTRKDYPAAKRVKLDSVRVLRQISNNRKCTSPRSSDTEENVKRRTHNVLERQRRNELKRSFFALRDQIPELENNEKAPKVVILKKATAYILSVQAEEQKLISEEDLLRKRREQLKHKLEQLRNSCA
# Chain of Nuclear receptor subfamily 1 group I member 2 (Homo sapiens) (O75469 whole entry, looked up, the tested form may be a part): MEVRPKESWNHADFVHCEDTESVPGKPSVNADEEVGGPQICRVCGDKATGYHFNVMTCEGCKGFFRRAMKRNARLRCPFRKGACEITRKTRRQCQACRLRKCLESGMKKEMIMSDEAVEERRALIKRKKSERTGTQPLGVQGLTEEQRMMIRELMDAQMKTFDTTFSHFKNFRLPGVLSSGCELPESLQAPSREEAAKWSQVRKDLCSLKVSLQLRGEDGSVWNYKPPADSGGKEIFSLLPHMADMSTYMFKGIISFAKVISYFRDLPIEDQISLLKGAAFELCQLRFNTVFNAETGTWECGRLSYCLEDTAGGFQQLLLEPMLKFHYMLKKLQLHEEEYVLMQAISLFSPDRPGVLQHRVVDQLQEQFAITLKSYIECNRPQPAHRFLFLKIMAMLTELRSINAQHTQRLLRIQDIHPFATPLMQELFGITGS
# Chain of Cellular tumor antigen p53 (Homo sapiens) (P04637 whole entry, looked up): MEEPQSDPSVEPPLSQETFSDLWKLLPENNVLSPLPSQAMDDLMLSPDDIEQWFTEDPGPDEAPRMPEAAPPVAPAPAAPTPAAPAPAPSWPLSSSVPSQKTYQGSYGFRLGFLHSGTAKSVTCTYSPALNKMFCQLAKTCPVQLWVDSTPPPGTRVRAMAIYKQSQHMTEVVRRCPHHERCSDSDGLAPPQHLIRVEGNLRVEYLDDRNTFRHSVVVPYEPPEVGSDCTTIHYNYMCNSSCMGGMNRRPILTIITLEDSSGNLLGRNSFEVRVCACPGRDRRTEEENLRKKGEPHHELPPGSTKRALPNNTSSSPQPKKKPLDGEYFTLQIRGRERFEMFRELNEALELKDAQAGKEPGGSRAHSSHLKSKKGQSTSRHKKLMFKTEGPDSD
# Chain of human Peroxisome Proliferator-activated Receptor alpha (PPARa), PPARA (gene 5465) (Q07869 whole entry, looked up, the tested form may be a part): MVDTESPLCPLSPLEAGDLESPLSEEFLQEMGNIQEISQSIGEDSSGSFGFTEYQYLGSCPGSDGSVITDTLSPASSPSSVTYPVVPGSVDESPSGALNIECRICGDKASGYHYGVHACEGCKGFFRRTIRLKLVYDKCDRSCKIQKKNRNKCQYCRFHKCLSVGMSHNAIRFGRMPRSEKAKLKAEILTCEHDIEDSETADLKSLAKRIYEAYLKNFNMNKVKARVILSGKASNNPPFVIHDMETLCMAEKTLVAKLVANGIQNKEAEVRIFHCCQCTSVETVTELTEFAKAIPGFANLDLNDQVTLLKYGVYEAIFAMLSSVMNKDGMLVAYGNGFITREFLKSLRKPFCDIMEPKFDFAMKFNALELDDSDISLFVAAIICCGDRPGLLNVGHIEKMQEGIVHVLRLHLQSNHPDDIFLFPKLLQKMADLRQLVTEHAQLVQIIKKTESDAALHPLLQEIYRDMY
# Chain of Peroxisome proliferator-activated receptor gamma (Homo sapiens) (P37231 whole entry, looked up): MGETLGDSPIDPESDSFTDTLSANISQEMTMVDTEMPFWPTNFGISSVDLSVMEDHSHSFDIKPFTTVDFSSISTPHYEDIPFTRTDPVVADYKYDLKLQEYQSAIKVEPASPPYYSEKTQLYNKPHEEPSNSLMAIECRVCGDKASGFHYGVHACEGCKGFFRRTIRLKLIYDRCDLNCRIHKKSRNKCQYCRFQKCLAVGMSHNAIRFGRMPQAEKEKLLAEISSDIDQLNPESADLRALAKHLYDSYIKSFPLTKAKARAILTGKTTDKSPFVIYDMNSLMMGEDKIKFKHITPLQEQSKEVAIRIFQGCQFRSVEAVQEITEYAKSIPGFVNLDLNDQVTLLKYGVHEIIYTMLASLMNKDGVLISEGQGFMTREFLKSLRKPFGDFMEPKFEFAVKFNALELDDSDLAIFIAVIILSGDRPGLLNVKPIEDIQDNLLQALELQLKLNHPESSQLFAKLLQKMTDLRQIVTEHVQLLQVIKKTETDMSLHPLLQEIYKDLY
# Chain of Nuclear respiratory factor 1 (Homo sapiens) (Q16656 whole entry, looked up): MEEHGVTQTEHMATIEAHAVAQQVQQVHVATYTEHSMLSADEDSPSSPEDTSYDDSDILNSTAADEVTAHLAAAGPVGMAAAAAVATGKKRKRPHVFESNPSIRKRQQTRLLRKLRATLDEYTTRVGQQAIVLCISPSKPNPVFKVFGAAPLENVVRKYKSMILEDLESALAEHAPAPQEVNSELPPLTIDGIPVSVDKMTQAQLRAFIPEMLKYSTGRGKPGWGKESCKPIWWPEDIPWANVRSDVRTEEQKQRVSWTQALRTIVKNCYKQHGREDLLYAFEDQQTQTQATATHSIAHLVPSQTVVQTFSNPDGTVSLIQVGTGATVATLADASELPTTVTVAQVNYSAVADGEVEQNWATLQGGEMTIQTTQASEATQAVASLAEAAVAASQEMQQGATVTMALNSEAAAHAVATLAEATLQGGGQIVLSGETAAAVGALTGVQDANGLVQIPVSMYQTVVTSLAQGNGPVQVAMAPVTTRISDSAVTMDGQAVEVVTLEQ
# Chain of human Retinoic Acid Receptor beta (RARb), RARB (gene 5915) (P10826 whole entry, looked up): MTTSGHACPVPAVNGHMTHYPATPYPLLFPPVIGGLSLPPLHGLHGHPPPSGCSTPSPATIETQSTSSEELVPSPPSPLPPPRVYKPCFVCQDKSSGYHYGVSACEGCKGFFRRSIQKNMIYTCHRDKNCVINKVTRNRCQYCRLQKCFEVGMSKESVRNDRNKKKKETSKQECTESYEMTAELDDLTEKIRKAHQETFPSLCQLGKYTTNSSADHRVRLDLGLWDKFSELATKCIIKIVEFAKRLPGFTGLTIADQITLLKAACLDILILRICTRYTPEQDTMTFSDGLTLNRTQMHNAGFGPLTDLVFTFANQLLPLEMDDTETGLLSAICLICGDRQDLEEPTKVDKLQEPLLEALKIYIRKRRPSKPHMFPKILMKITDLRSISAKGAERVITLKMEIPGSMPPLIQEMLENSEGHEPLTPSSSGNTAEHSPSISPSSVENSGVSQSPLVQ
# Chain of Retinoic acid receptor alpha (Homo sapiens) (P10276 whole entry, looked up, the tested form may be a part): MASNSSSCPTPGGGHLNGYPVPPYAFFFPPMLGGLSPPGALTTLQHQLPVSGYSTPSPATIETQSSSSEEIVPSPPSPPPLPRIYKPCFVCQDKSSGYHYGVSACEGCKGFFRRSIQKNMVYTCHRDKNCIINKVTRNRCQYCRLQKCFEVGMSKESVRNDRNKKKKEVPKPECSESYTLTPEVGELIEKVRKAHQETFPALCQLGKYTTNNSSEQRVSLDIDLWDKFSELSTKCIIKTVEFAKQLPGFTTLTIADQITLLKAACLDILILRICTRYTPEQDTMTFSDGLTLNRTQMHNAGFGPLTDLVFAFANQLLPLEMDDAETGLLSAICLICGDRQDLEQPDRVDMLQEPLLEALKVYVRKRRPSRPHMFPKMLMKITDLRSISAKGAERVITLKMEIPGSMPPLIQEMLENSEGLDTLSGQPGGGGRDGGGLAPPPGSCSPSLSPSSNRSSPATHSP
smiles,measurement,setting,value
CCCCCCCC=O,outcome,[1],inactive
same,outcome,[2],inactive
same,outcome,[3],inactive
same,outcome,[4],inactive
same,outcome,[5],inactive
same,outcome,[6],inactive
same,outcome,[7],inactive
same,outcome,[8],inactive
same,outcome,[9],inactive
same,outcome,[10],inactive
same,outcome,[11],inactive
same,outcome,[12],inactive
same,outcome,[13],inactive
same,outcome,[14],inactive
same,AC50,[15],100 µM (active)
same,outcome,[16],inactive
CN1CCN(Cc2cc(-c3ccc4[nH]c(=O)oc4c3)co2)[C@@H](c2ccc(F)cc2)C1,outcome,[1],inactive
same,outcome,[2],inactive
same,outcome,[3],inactive
same,AC50,[4],8.72 µM (active)
same,AC50,[5],61.4 µM (active)
same,AC50,[6],45.4 µM (active)
same,AC50,[7],12.1 µM (active)
same,outcome,[8],inactive
same,AC50,[9],26.7 µM (active)
same,outcome,[10],inactive
same,outcome,[11],inactive
same,outcome,[12],inactive
same,outcome,[13],inactive
same,AC50,[14],23.4 µM (active)
same,AC50,[15],42.4 µM (active)
same,outcome,[16],inactive
Oc1ccc2c(c1)OC[C@@H](N1CCC(O)(c3ccc(F)cc3)CC1)[C@H]2O,outcome,[1],inactive
same,outcome,[2],inactive
same,outcome,[3],inactive
same,outcome,[4],inactive
same,AC50,[5],23.4 µM (active)
same,AC50,[6],27.1 µM (active)
same,outcome,[7],inactive
same,outcome,[8],inactive
same,outcome,[9],inactive
same,outcome,[10],inactive
same,outcome,[11],inactive
same,outcome,[12],inactive
same,outcome,[13],inactive
same,outcome,[17],inactive
same,outcome,[14],inactive
same,AC50,[15],16.5 µM (active)
same,AC50,[16],13.6 µM (active)
same,outcome,[18],inactive
CCCCCCOCCO,outcome,[1],inactive
same,outcome,[2],inactive
same,outcome,[3],inactive
same,outcome,[4],inactive
same,outcome,[5],inactive
same,outcome,[6],inactive
same,outcome,[7],inactive
same,outcome,[8],inactive
same,outcome,[9],inactive
same,outcome,[10],inactive
same,outcome,[11],inactive
same,outcome,[12],inactive
same,outcome,[13],inactive
same,outcome,[14],inactive
same,outcome,[15],inactive
same,outcome,[16],inactive
COc1cc(C=O)ccc1O,outcome,[1],inactive
same,outcome,[2],inactive
same,outcome,[3],inactive
same,outcome,[4],inactive
same,outcome,[5],inactive
same,outcome,[6],inactive
same,outcome,[7],inactive
same,outcome,[8],inactive
same,outcome,[9],inactive
same,outcome,[10],inactive
same,outcome,[12],inactive
same,outcome,[13],inactive
same,outcome,[14],inactive
Nc1nc(N)c2nc(CNc3ccc(C(=O)N[C@@H](CCC(=O)O)C(=O)O)cc3)cnc2n1,outcome,[1],inactive
same,outcome,[2],inactive
same,outcome,[3],inactive
same,outcome,[4],inactive
same,outcome,[5],inactive
same,outcome,[6],inactive
same,outcome,[7],inactive
same,outcome,[8],inactive
same,outcome,[9],inactive
same,outcome,[10],inactive
same,outcome,[12],inactive
same,outcome,[13],inactive
same,outcome,[19],inactive
same,outcome,[17],inactive
same,outcome,[14],inactive
same,outcome,[18],inactive
C[C@]12C=CC(=O)C=C1CC[C@@H]1[C@@H]2C(=O)C[C@@]2(C)[C@H]1CC[C@]2(O)C(=O)CO,outcome,[1],inactive
same,outcome,[2],inactive
same,outcome,[3],inactive
same,outcome,[4],inactive
same,outcome,[5],inactive
same,outcome,[6],inactive
same,outcome,[7],inactive
same,outcome,[8],inactive
same,outcome,[9],inactive
same,outcome,[10],inactive
same,outcome,[11],inactive
same,outcome,[13],inactive
same,outcome,[14],inactive
same,outcome,[15],inactive
same,outcome,[16],inactive
Cc1ccc(C)c(C)c1,outcome,[1],inactive
same,outcome,[2],inactive
same,outcome,[3],inactive
same,outcome,[4],inactive
same,outcome,[5],inactive
same,outcome,[6],inactive
same,outcome,[7],inactive
same,outcome,[8],inactive
same,outcome,[9],inactive
same,outcome,[10],inactive
same,outcome,[11],inactive
same,outcome,[12],inactive
same,outcome,[13],inactive
same,outcome,[19],inactive
same,outcome,[14],inactive
same,outcome,[16],inactive
same,outcome,[18],inactive

# Reference: PubChem BioAssay (EPA / NIEHS)
